Hits are enriched below; roughly 8.9% of the tested compounds scored in any of these assays.
SW480 rerep = DNA re-replication induction in SW480 cells; Potency, µM (titrated, usually from 46.1 µM), actives largely listed as activators; 340,000 compounds, 1.8% hits; AID 624297; SW480 DNA re-replication, Hoechst DNA content imaging, 48 h; also: nearly all actives have a fitted effect of over 55% in size
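Treated cells incubate 48 hr (37 C, 5% CO2), are stained 40 min with Hoechst, and nuclear fluorescence is enumerated; a rise in nuclei with high DNA signal marks re-replication.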
DRD3 antagonist = D3 dopamine receptor (human) antagonism; P35462; D3R cells, DiscoveRx beta-arrestin luminescence, antagonist mode; hits give low values; max response, negative = inhibition, %; 360,000 compounds, 2.5% hits; AID 652054; in the data active = max response below about -50%; inconclusive = no clear call, values can overlap the other calls
Target sequence (P35462 whole entry, looked up): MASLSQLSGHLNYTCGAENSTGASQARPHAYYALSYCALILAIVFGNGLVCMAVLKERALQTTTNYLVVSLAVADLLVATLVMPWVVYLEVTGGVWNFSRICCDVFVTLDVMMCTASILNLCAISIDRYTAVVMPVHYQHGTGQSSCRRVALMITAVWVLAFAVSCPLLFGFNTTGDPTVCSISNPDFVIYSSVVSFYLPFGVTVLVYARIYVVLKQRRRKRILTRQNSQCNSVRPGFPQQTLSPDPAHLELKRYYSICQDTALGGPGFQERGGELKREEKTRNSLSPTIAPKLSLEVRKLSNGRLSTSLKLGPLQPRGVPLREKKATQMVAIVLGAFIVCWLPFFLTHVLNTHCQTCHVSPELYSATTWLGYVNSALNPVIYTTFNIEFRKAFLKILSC
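Cells expressing the human receptor were seeded at 1500 cells/well, incubated overnight at 37 degrees C in 5% CO2, then exposed to library compounds with dopamine controls for 90 minutes at 37 degrees C before luminescent detection.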
D3 ag = activates the human D3 dopamine receptor; max activation, %; 410,000 compounds, 0.58% hits; P35462; D3R DiscoveRx beta-arrestin cells, luminescence, 90 min; in the data active = max activation above about 30%
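Agonist-mode cell screen: cells plated at 1500/well and incubated overnight at 37 °C, then exposed to library compounds for 90 min at 37 °C. Detection reagent was added for 30–60 min at room temperature, and luminescence was read.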
MCF10A rereplic = DNA re-replication induction in MCF 10a cells; 350,000 compounds, 2.9% hits; AID 624296; Potency, µM (top dose mostly 46.1 µM), usual class: activators; MCF 10A DNA re-replication, Hoechst nuclear intensity, 48 h; also: nearly all actives have a fitted effect of over 50% in size
KB-3-1 tox = kills parental KB-3-1 adenocarcinoma cells | KB-3-1 viability, CellTiter-Glo ATP luminescence, 72 h | 400,000 compounds, 1.4% hits | Potency, µM (series often up to 46.1 µM), hits mostly cytotoxic; also: nearly all actives have a fitted effect of over 60% in size
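Viability of parental KB-3-1 cells, measured by CellTiter-Glo luminescence, followed a 72 h incubation at 37 °C with pinned compounds in phenol-red-free DMEM containing 10% FBS.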
KB-V1 MDR tox = KB-V1 MDR subline cytotoxicity | KB-V1 MDR cells viability, CellTiter-Glo, 72 h | Potency, µM (titrated, usually from 46.1 µM), usual class: cytotoxic | 400,000 compounds, 3.4% hits | AID 1347076; also: nearly all actives have a fitted effect of over 60% in size
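Luminescent ATP read-out (CellTiter-Glo, 10 min) measures survival of drug-selected KB-V1 MDR cells after 72 h, 37 degrees C compound exposure. Medium: phenol-red-free DMEM, 10% FBS. Values from fitted concentration-response curves.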
Numbers stand for hits; n = inactive; u = inconclusive; x = no result given; [ ] = remark or other dose. Unless noted, calls follow the shape of the dose curve; as a rule, active = well fitted curve in the direction sought with a large enough effect; inconclusive = small, poorly fitted or top-dose-only effect, or another doubt; inactive = no such curve, though single readings can be large; an effect the other way counts as inactive or inconclusive.

SMILES | SW480 rerep | DRD3 antagonist | D3 ag | MCF10A rereplic | KB-3-1 tox | KB-V1 MDR tox
COc1ccccc1-n1cnnc1SCC(=O)c1cc(C)n(Cc2cccs2)c1C | n | n | n | n | n | 16µM
CCOc1ccc(N(Cc2cc3ccc(C)cc3[nH]c2=O)S(=O)(=O)c2ccccc2)cc1 | 21µM | n | n | 21µM | 16µM | n
O=C1/C(=C/c2ccccc2)CCc2ccc(Cl)nc21 | u | -73.0 | n | u | n | 20.6µM
COc1cccc(CC(=O)Nc2c(C(=O)N3CCN(c4ccccc4F)CC3)oc3ccccc23)c1 | x | x | n | x | 16µM | u
CCOc1ccc(Nc2ncnc3c2nc2n3CCCCC2)cc1 | x | x | n | x | n | n
O=C(C[n+]1ccccc1)Nc1cc(C(F)(F)F)ccc1Cl | n | -58 | n | n | n | n
O=C(NCCc1ccc(Cl)cc1)C1CCC(=O)N1Cc1ccccc1Cl (stereo not drawn) | n | n | n | n | n | 23µM
O=C(/C=C/c1ccc(Cl)cc1)NC(=S)Nc1ccc(CN2CCOCC2)cc1 | n | -65 | n | 21µM | n | n
COc1ccc(CN2C(=O)C(NC(=O)c3ccccc3OC)(C(F)(F)F)N=C2c2ccccc2)cc1 (stereo not drawn) | x | x | n | x | n | u
CCOc1ccc(NC(=O)c2nc(S(=O)(=O)Cc3ccc(F)cc3)ncc2Cl)cc1 | x | x | x | x | n | u
CCc1ccccc1NC(=O)Cn1ccn(Cc2ccccc2)c(=O)c1=O | x | x | n | x | n | n
Cc1ccccc1NC(=O)/C(C#N)=C/c1ccc(-c2ccc(Cl)c(C(=O)O)c2)o1 | n | -66 | n | n | n | n
CCOc1ccccc1NC(=O)Cn1ncc2c([nH]c3ccccc32)c1=O | x | x | n | x | n | n
Cc1cc(C)n(CC(=O)c2ccc(Cl)cc2)n1 | n | n | n | n | n | n
CC(OC(=O)CCCN=C1NS(=O)(=O)c2ccccc21)C(=O)NC1CCCCC1C (stereo not drawn) | n | n | n | n | x | x
CCOC(=O)c1ccccc1NC(=O)c1ccc(F)cc1 | n | n | n | n | n | n
COc1ccc(NC(=O)/C(N=Nc2cc(S(=O)(=O)Nc3ccc(OC)cc3)ccc2OC)=C(\C)O)cc1 | n | n | n | 0.58µM | u | n
Cc1ccc(C(=O)CCNc2ccc(Br)cc2)o1 | n[9.22 µM] | n | n | u | n | n
CCNC(=O)C1(C)CCCN(CCOc2ccc(OC)cc2)C1 (stereo not drawn) | x | n | n | x | n | n
COc1ccc(C2NC(=O)C(C#N)=C(S)N2c2ccc(C)cc2)cc1OC (stereo not drawn) | n | n | n | n | n | n
CCOC(=O)c1ccc(NC(=O)CCc2c(C)nc3cc(-c4ccc(OC)cc4OC)nn3c2C)cc1 | x | x | n | x | n | n
CCN(CC)c1ccc(/C=C(\C#N)C(=O)c2ccc(Br)cc2)cc1 | u | n | n | 13µM | n | n
CN(C)c1ccc(/C=C(\Cl)c2nc3ccccc3s2)cc1 | u | n | n | 7.3µM | n | u
O=C1N(c2ccccc2C(F)(F)F)O[C@@]1(c1ccccc1)C1CCCC1 | n | n | n | 16µM | n | n
Cc1ccc(NC(=O)c2cc(Cl)ccc2[N+](=O)[O-])cc1C | n | n | n | n | n | n
SMILES | SW480 rerep | DRD3 antagonist | D3 ag | MCF10A rereplic | KB-3-1 tox | KB-V1 MDR tox
O=C(c1ccc(Cl)cc1)n1nc(-c2ccccc2)nc1NCc1ccco1 | x | x | n | x | x | x
Cc1ccc(-c2nnc3c(C(F)(F)F)nc4ccccc4n23)cc1 | 16.4µM | n | n | u | u | 20.6µM
O=C(OCC(=O)N1CCc2ccccc21)c1c2c(nc3ccccc13)CCCC2 | n | n | n | u | u | 9.2µM
O=C1CNCc2[nH]c3ccccc3c2N1c1ccccc1 | n | n | n | u | n | 23µM
Cc1cc(N/N=C/c2ccc(F)cc2)nc(-n2nc(C)cc2C)n1 | u | n | n | u | u | n
C[C@@H](c1ccccc1)N1C[C@@H](COCc2ccccc2)Oc2cc(N3CC[C@@H](O)C3)ccc2S1(=O)=O | x | n | n | x | n | n
O=[N+]([O-])c1ccc(O)c(/C=N/Nc2ncnc3c2cnn3-c2ccccc2)c1 | 2.3µM | n | n | n | u | n
CCOc1ccc(NC(=S)NC(=O)/C=C/c2ccc(C)cc2)c([N+](=O)[O-])c1 | n | n | n | u | u | 11.6µM
Cc1ccccc1NC(=O)c1ccc(F)c(S(=O)(=O)N2CCc3ccccc3C2)c1 | x | x | n | x | x | x
CN1CCN(c2nc3c(c(=O)[nH]c(=O)n3C)n2CCCSc2nnnn2-c2ccccc2)CC1 | n | n | n | n | n | n
Cc1ccccc1NC(=O)c1ccc(OCc2c(C)noc2C)cc1 | u | n | n | u | u | u
CN(C)c1nc(NNC(=O)c2ccccc2)nc(N(C)C)n1 | n | n | n | n | n | 8.2µM
COc1ccc(Nc2nc3cc(C)ccc3cc2C#N)cc1 | n | n | n | n | n | n
N#Cc1cccc(S(=O)(=O)NCCOc2ccccc2F)c1 | n | n | n | n | n | n
CN(C)c1nc(=NCc2ccco2)ss1 | n | n | n | 21µM | n | n
Cc1ccc(NCc2nc3ccccc3n2C)cc1 | n | n | n | n | n | n
C1COCCNCCOCCOCCOCCN1 | 10µM | n | n | n | n | n
O=C(CSCC(=O)NN=Cc1ccccc1O)NN=Cc1ccccc1O | u | n | n | 15µM | x | x
Cc1cc(N/N=C/c2ccccc2)nc(NCc2ccccc2)n1 | u | n | n | u | n | 13µM
COc1cc2c(cc1OC)C(c1c(Cl)cccc1Cl)=NCC2 | x | n | n | x | 21µM | u
CCOc1ccc2c(c1)c(=O)c(C(=O)c1ccc3c(c1)OCO3)cn2Cc1ccc(F)cc1 | x | x | n | x | x | x
COc1ccc(C(CNC(=O)c2cc3ccccc3cc2OC)N2CCCC2)cc1 (stereo not drawn) | n | -56 | n | n | n | 4.6µM
Cc1c(C(=O)N(C)C)sc2c1c(=O)n(-c1ccccc1C(F)(F)F)c(=O)n2Cc1cccc(F)c1 | x | x | n | x | u | n
O=S(=O)(c1ccccc1)N(CC1CO1)c1cccc2ccccc12 (stereo not drawn) | 21µM | n | n | u | n | n
O=C(OCc1cc(=O)n2nc(-c3cccs3)sc2n1)c1ccccc1 | x | x | n | x | n | n
SMILES | SW480 rerep | DRD3 antagonist | D3 ag | MCF10A rereplic | KB-3-1 tox | KB-V1 MDR tox
CCc1c(C)sc2c1CCN(Cc1ccccc1F)C2c1ccccc1 (stereo not drawn) | x | x | n | x | 18µM | u
COc1cccc(/C=C/C(=O)c2ccc(NS(=O)(=O)c3ccc(C)cc3)cc2)c1 | u | -53.9 | n | 5.8µM | n | u
Cc1ccc(C)c(OCC(O)CN2CCN(CCN3C(=O)c4cccc5cccc(c45)C3=O)CC2)c1 (stereo not drawn) | u | n | n | u | 16µM | u
CCCCN1C(=O)C(=O)N(CC(=O)N2CCN(c3ccccc3)CC2)C1=O | u | n | n | u | n | n
O=C(CSc1nc2c(sc3ccccc32)c(=O)n1CCCC(=O)NC1CCCC1)Nc1ccc(F)cc1 | x | x | n | x | x | x
CCc1ccc(-c2csc(-c3cc4cc(Br)ccc4oc3=O)n2)cc1 | x | x | n | x | n | n
Cc1ccc(Nc2nc(N)c([N+](=O)[O-])c(NCc3ccco3)n2)cc1C | n | n | n | u | 23µM | 12µM

High-throughput results (PubChem)
